Results taken from PubChem BioAssay AID2551 (National Center for Advancing Translational Sciences (NCATS), 2010).
The campaign covered roughly 310,000 compounds. About 17,000 (5.5%) were called active. Roughly 11% stayed inconclusive and do not appear here. The list comes from a sample in which actives are over-represented; it also holds similar structures and randomly drawn compounds. A number with no mark means an inactive call. Calls follow the shape of the dose curve; as a rule, active = well fitted inhibition curve with a large enough effect; inconclusive = small, poorly fitted or top-dose-only effect, or effect the other way; inactive = no such curve, though single readings can be large or run the other way.

target: Nuclear receptor ROR-gamma (Mus musculus) (UniProt P51450); assay: qHTS for inhibitors of ROR gamma transcriptional activity; conditions: Drosophila S2 Gal4-RORgamma UAS-luciferase reporter, 20 h; series mostly up to 53.6 µM; activity change, negative = inhibition: at the top concentration; also: nearly all actives have a fitted effect of over 60% in size
Procedure, shortened: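 ROR gamma transcriptional activity was tracked as Gal4-UAS luciferase output in stably transfected Drosophila Schneider cells, with compound added 1 hr before 700 uM copper sulfate induction and a 20 hr ambient-temperature incubation.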
% is scaled to controls: 0 for no effect and ±100 for the full control effect; potency is read from the fitted curve at half-maximal effect.

Nuclear receptor ROR-gamma (Mus musculus), sequence (P51450 whole entry, looked up, the tested form may be a part): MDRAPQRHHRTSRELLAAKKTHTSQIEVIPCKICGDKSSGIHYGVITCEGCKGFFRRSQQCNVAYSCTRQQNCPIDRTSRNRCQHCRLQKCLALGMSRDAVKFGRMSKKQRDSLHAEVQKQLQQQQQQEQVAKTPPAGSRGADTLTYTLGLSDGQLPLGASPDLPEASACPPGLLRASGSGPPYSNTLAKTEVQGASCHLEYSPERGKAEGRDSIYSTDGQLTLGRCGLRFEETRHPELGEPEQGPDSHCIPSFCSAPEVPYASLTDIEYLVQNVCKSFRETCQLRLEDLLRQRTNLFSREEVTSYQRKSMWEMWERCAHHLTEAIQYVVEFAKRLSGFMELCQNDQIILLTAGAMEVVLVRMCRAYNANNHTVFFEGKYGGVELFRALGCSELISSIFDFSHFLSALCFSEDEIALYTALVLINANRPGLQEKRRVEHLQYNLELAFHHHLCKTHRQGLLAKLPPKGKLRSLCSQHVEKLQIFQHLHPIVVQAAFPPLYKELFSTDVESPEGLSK

Structure (SMILES) | activity change, negative = inhibition | Potency
COCCN(CC(=O)Nc1ccccc1C)S(=O)(=O)c1ccc(S(=O)(=O)N2CCCC2)cc1 | -8.45% | –
Cc1[nH]c2ccccc2c1CCN(Cc1cccs1)C(=S)NC(C)(C)C | 3.01% | –
O=C(c1ccc[nH]c1=S)N1CCN(S(=O)(=O)c2ccc(Br)cc2Cl)CC1 | – | 22.4 µM (active)
COC(=O)c1sc(=S)n(-c2ccc(Cl)cc2)c1C | 2.4% | –
O=C(O)c1cccc(S(=O)(=O)Nc2ccc(O)cc2Sc2nc3ccccc3s2)c1 | – | 10 µM (active)
COc1ccc(Cn2c(O)c(/C=C3/C=CC=N3)c(=O)[nH]c2=O)cc1 | -1.9% | –
CC(C)c1ccc2c([Si](C)(C)C)c3c(nc2c1)-c1cccc(=O)n1C3 | 1.99% | –
Cc1ccc(N(CC(=O)NC2CCCCC2)C(=O)CCCC(=O)Nc2ccccn2)c(C)c1 | 2.53% | –
Cc1cccc(NC(=S)NCCc2ccc(F)cc2)c1C | – | 2 µM (active)
Cc1ccc(C(=O)NC2CCN(C(=O)Nc3ccccc3Cl)CC2)cc1 | -3.35% | –
CC1CC(C)CN(C(=O)C2CC(=O)N(c3ccc(F)cc3)C2)C1 (stereo unspecified) | -8.45% | –
COc1ccccc1NC(=O)CCN1CCN(c2ccc(Cl)cc2)CC1 | 18.2% | –
O=C(NCc1cccnc1)C12CC3CC(CC(C3)C1)C2 | 0.141% | –
CC(NS(=O)(=O)c1ccccc1)c1n[nH]c(=S)n1-c1ccccc1 (stereo unspecified) | -25.6% | –
O=C(c1ccc(OC2CCN(C/C=C/c3ccc(F)cc3)CC2)cc1)N1CCCCC1 | -4.55% | –
Cc1ccc(Nc2nc(N3CCOCC3)nc(N3CCOCC3)n2)cc1Cl | 3.19% | –
O=S(=O)(NCc1ccccn1)c1ccc(F)cc1 | -20.3% | –
CCCOc1ccc(C(=O)C(CCC(CNCC)C(=O)c2ccc(OCCC)cc2)CNCC)cc1 (stereo unspecified) | – | 15.8 µM (active)
CCOc1ccc(CNC(=O)C2CCCN(c3nnc(C)c4c(C)n(-c5ccccc5)nc34)C2)cc1 (stereo unspecified) | -25.4% | –
CC(NC(=S)Nc1ccccc1)C1COc2ccccc2O1 (stereo unspecified) | – | 6.31 µM (active)
C/C(=N\NC(N)=S)c1cccnc1 | -8.34% | –
Cn1c(=O)c2sccc2n(Cc2ccc(Br)cc2)c1=O | 61.6% | –

Structure (SMILES) | activity change, negative = inhibition | Potency
Cc1cc(-c2n[nH]c(=S)n2-c2ccc(C)c(C)c2)no1 | 6.4% | –
O=C(Nn1cc(C(=O)N2CCN(c3ccccc3F)CC2)c2ccccc2c1=O)c1cnccn1 | – | 14.1 µM (active)
COc1ccc(OCc2cc(C(=O)NCC3(C)COC3)no2)c(Cl)c1 | 44% | –
CN(C(=O)c1cccc(OC2CCN(S(=O)(=O)N(C)C)CC2)c1)C1CCOC1 (stereo unspecified) | 10.1% | –
CC(C)c1nc(SCC(=O)Nc2cccc(C(=O)O)c2)c2c3c(sc2n1)CCCC3 | 10.5% | –
CS(=O)(=O)N(CC(=O)N1CCCCCC1)c1cccc(Cl)c1Cl | -20.8% | –
S=C(NNC(=S)NC1CC2C=CC1C2)NC1CC2C=CC1C2 (stereo unspecified) | -1.63% | –
O=C(NCCCN1CCCCC1)C1CC(=O)N(CCc2ccccc2)C1 (stereo unspecified) | -16.4% | –
COC(=O)c1cc(C(=O)NC(C)C2CC3CCC2C3)cc([N+](=O)[O-])c1 (stereo unspecified) | -8.79% | –
Cc1ccc(CN(CC(=O)NCC2CCCO2)S(=O)(=O)c2ccc(C)cc2)cc1 (stereo unspecified) | -3.1% | –
O=C(N/N=C/c1ccco1)c1ccc(C(=O)N/N=C/c2ccco2)o1 | 18.2% | –
Nn1cnnc1N/N=C/c1cc([N+](=O)[O-])c(Cl)cc1Cl | – | 11.2 µM (active)
CC1CCCN(S(=O)(=O)c2ccc(C(=O)Nc3nnc(-c4ccncc4)o3)cc2)C1 (stereo unspecified) | 52.2% | –
CC(NC(=O)Nc1ccccc1)C(c1cccs1)N1CCN(c2ccccc2)CC1 (stereo unspecified) | -10.2% | –
Cc1onc(-c2ccccc2)c1C(=O)Nc1ccccc1C#N | 6.86% | –
CC(=O)Nc1ccc(S(=O)(=O)Oc2ccc(Br)cc2C(=S)N2CCOCC2)cc1 | 7.9% | –
Cc1ccc(NS(=O)(=O)c2ccc(-c3ccc(=O)[nH]n3)o2)c(C)c1 | 18.7% | –
CC(C)CN(Cc1c(O)ccc2c(=O)c(-c3ccccc3)coc12)CC(C)C | 27% [at 1.91 µM] | –
Cc1ccc(NC(=O)c2cc3ccccc3o2)cc1 | -8.5% | –
Cc1ccccc1OCC(=O)NNC(=O)c1cc(S(=O)(=O)N(C)C)ccc1N1CCCC1 | 24.7% | –
COc1ccc(-c2c(C#Cc3ccccc3)c3ccccc3n2C)cc1 | 37.9% | –
COc1ccccc1NC(=S)N1CCC(NC(=O)C23CC4CC(CC(C4)C2)C3)CC1 | -9.29% | –

Structure (SMILES) | activity change, negative = inhibition | Potency
COc1ccc(NC(=O)NN2CCN(C)CC2)c(OC)c1 | 10.2% | –
CC(=O)N/C(=N/c1nc(C)cc(C)n1)Nc1ccc(F)cc1F | -28.3% | –
Cc1cc(C(=O)NC2CCCc3c2cnn3-c2cccc(C)c2C)c(C)o1 (stereo unspecified) | -111% | –
Cc1ccc(S(=O)(=O)Oc2ccc(/C=N/NC(=O)c3ccncc3)cc2)cc1 | -16.7% | –
COc1ccc(NC(=O)c2cc(-c3ccc(C)cc3)on2)cc1 | -15.9% | –
FC(F)(F)c1ccc(-n2cn[nH]c2=S)cc1 | – | 10 µM (active)
O=C(Nc1c2c(nn1-c1cccc(Cl)c1)CS(=O)(=O)C2)c1cccs1 | -10.5% | –
C=CCOc1ccc(/C=C2/C(=O)ON=C2C)cc1OCC | 17% | –
Cc1cccc(OCC(=O)NCCNC(=O)c2cccnc2)c1 | -13.4% | –
COc1ccc(CCNS(=O)(=O)c2cn(C)nc2C)cc1 | 0.968% | –
Cc1cccc(-c2nc3ccc(C(=O)NCCN4CCN(C)CC4)cc3nc2-c2cccc(C)c2)c1 | – | 12.6 µM (active)
Cc1cc(NC(=O)Nc2ccc(Cl)cc2)n(-c2ccccc2)n1 | -13.5% | –
CC/C(=N\NC(=S)NC(C)C)c1ccc(OC(F)F)cc1 | – | 0.562 µM (active)
CCOc1ccc(C(=O)Nc2ccc(S(=O)(=O)Nc3cc(C)on3)cc2)cc1 | 30% | –
C/C(=N\Nc1nc(Nc2ccccc2)nc(N2CCOCC2)n1)c1cccs1 | – | 14.1 µM (active)
COc1ccc2[nH]c(=O)c(CN(Cc3cccnc3)S(=O)(=O)c3ccccc3F)cc2c1 | 21.1% | –
CC(C)n1c(=S)[nH]c2cc(C(F)(F)F)ccc21 | – | 0.891 µM (active)
O=C(Nc1nnc(-c2ccccc2)o1)c1cc(-c2cccs2)nc2ccccc12 | – | 4.47 µM (active)
COc1ccc(-c2nc(CS(=O)CC(=O)NCc3ccccc3)c(C)o2)cc1OC (stereo unspecified) | 3.74% | –
CCCc1nnc(NC(=O)CCC(=O)N2CCN(S(=O)(=O)c3ccc(OC)cc3)CC2)s1 | 12.7% | –
CC1Cc2cc(/C(O)=C3\C(=O)C(=O)N(Cc4cccnc4)C3c3ccccc3F)ccc2O1 (stereo unspecified) | -7.77% | –
Cc1ccnc(NC(=O)c2ccoc2C)c1 | -20.2% | –

Structure (SMILES) | activity change, negative = inhibition | Potency
O=C(COc1ccc2ccc(=O)oc2c1)NCC(O)c1ccccc1 (stereo unspecified) | 0.846% | –
CCN(CC)c1ccc(C(=O)Nn2c(C)nc3ccccc3c2=O)cc1 | -16.6% | –
COc1cccc(/C=N/Nc2ncc(C(F)(F)F)cc2Cl)c1O | – | 1.26 µM (active)
CC1=CC(C)(C)NC(=S)N1c1ccccc1 | – | 3.16 µM (active)
CC(C)C[C@H]1CN=C(Nc2ccccc2)N1CC1CCCCC1 | -2% | –
COc1cc2c(C(=O)O)c(C)n(C)c2c2ccccc12 | 13.6% | –
CNC(=O)c1ccsc1NC(=O)c1ccc(S(=O)(=O)N2CCOCC2)cc1 | 34.6% | –
N#C/C=C/N1CCN(Cc2ccc3c(c2)OCO3)CC1 | 1.29% | –
COc1cccc(S(=O)(=O)NCc2ccc(C(=O)NCc3ccccn3)cc2)c1 | -42.1% | –
Cc1ccc(C(=O)O/N=C(\N)c2ccccn2)cc1Cl | 35.7% [at 1.91 µM] | –
Cc1c(CN2CCC(n3nccc3NC(=O)CCc3ccccc3)CC2)cnn1C | -18.5% | –
Cc1cccc(OCC(O)Cn2c(N3CCCCC3)nc3c2c(=O)[nH]c(=O)n3C)c1 (stereo unspecified) | -5.74% | –
CC(C)CCSc1ncnc2c1oc1nc3c(cc12)COC(C)(C)C3 | -5.74% | –
COC(=O)c1sc(NC(=O)c2csc3c2CCCC3)nc1C | – | 35.5 µM (active)
CN=C1S/C(=C\c2c(OC)cc(OC)cc2OC)C(=O)N1C | -16.9% | –
COCCCNC(=O)/C(C#N)=C/c1c(N2CCCCCC2)nc2ccccn2c1=O | -0.567% | –
Cn1c(-c2sc3cc(C(F)(F)F)cnc3c2-c2ccccc2)n[nH]c1=S | – | 2.82 µM (active)
COc1ccc(C(=O)C2CCCN(C(=O)c3cc(C)on3)C2)cc1F (stereo unspecified) | 11% | –
COc1cc(C2C3=C(CCCC3=O)OC3=C2C(=O)CCC3)ccc1OCC(=O)Nc1ccccc1 | 3.03% | –
COc1ccccc1C(=O)OCC(=O)NCCNC(=O)COC(=O)c1ccccc1OC | 1.35% | –
CCOC(=O)CNC(=O)CSc1ncccc1-c1nc2ccccc2[nH]1 | 43.9% | –
O=C(CCNc1n[nH]c(=O)[nH]c1=O)N/N=C\c1ccc(Br)cc1 | 5.32% | –

Structure (SMILES) | activity change, negative = inhibition | Potency
Cc1cc(C(=O)N/N=C/c2cc([N+](=O)[O-])cc(C)c2O)n[nH]1 | – | 10 µM (active)
CCNC(=O)CCc1nc(-c2ccc(C)cc2)no1 | 34.1% | –
Cc1csc(=NC(=O)c2ccccc2)n1CCO | -13.4% | –
C=CCn1c2ccccc2c2nnc(SCc3[nH]c(=O)[nH]c3C(=O)CCCCC(=O)OCC)nc21 | – | 12.6 µM (active)
COc1ccc(Cl)cc1C(=O)NCC#N | -15% | –
Cc1cnc(CN(C)C(=O)CC2C(=O)NCCN2Cc2cccc(F)c2F)[nH]1 (stereo unspecified) | -20.8% | –
Cc1cccc(C(=O)Nc2ccc(C(=O)N/N=C/c3cccc(C)n3)cc2)c1 | 1.91% | –
C/C(=N\NC(N)=S)c1ccncc1 | -38.1% | –
Cc1c(C=O)c2ccccc2n1CCOc1ccccc1 | 77.1% | –
CCC(C)c1ccc(NC(=S)N2CCCC2)cc1 (stereo unspecified) | – | 8.91 µM (active)
O=C(Nc1cccc(-c2cccc(Cl)c2)c1)C1CCN(C2CCC2)CC1 | -24.5% | –
COC(=O)c1nc(NC(=O)c2ccccc2)n[nH]1 | 7.37% | –
Cc1ccc(S(=O)Cc2ccc(C(=O)N3CCN(C4CCCCC4)CC3)o2)cc1 (stereo unspecified) | -17% | –
Cc1cc(Nc2ccc(Cl)cc2)nc(N2CCOCC2)n1 | 8.8% | –
COc1ccccc1C(=O)Nc1cccc(C(=O)N2CCOCC2)c1 | -15.7% | –
CC1CCCCN1C(=O)Cn1c(=O)oc2cc(S(=O)(=O)N3CCCCC3)ccc21 (stereo unspecified) | 11.6% | –
Cc1ccc(NC(=S)NCc2ccccc2Cl)c(C)c1 | – | 6.31 µM (active)
CC(C(=O)NC1CCCCC1)N1C(=O)c2cccc3cccc1c23 (stereo unspecified) | 3.12% | –
